This is an account of results in PubChem BioAssay (NCI).

Among the test systems are SK-MEL-2 melanoma; EKVX NSCLC; SN12C renal; UO-31 renal; TK-10 renal; ACHN renal; CAKI-1 renal; A498 renal; CCRF-CEM leukemia; MOLT-4 leukemia; SR leukemia; RPMI-8226 leukemia; OVCAR-8 ovarian; OVCAR-5 ovarian; OVCAR-4 ovarian; SK-OV-3 ovarian; IGROV1 ovarian; OVCAR-3 ovarian; HS 578T breast; NCI/ADR-RES ovarian.
Assay in all cases: NCI-60 one-dose screen, 48 h (100 = growth as untreated, 0 = no growth, -100 = all killed)
Conditions in all cases: 10 µM unless noted

SMILES strings stand for the structures. About 83,000 compounds went through this panel and 20% of them were active in at least one assay; those are over-represented in the sample as a whole.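 Negative percent growth values reflect cell death: -40 means 40% of the cells present at the start died, and -100 means all died.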 Values without a mark were called inactive. The source made the active and inactive calls. How the source made its calls: active means growth percent below 10; inactive means the rest.

Consider `CC(=O)OCC(=O)O[C@@H]1C[C@]2(C(C)C)O[C@@]1(C)[C@@H]1CC[C@@H](C)[C@H]1[C@@H]2OC(=O)/C=C/c1ccccc1`, for which the growth was 90.9% with SK-MEL-2 melanoma; 68.9% in the test with EKVX NSCLC; 20.3% with SN12C renal; -83.3% (active) with UO-31 renal; 81.1% in the test with TK-10 renal; -4.65% (active) in the test on ACHN renal. The growth was -2.07% (active) with CAKI-1 renal; -92.5% (active) in the test on A498 renal; 70.7% in the test on CCRF-CEM leukemia; 74.5% with MOLT-4 leukemia; 78.4% with SR leukemia; 73.7% in the test with RPMI-8226 leukemia. Moreover, the growth in the test on OVCAR-8 ovarian is 25%; with OVCAR-5 ovarian it was 99.8%; in the test on OVCAR-4 ovarian, 87.9%; in the test with SK-OV-3 ovarian, 87.7%; in the test with IGROV1 ovarian it was 106%; in the test on OVCAR-3 ovarian it was 90.9%. Also, the results for the growth in the test with HS 578T breast and in the test with NCI/ADR-RES ovarian were -18% (active) and 21.7%, respectively.
As for `COc1ccc(C(=O)/C=C/Nc2cc(-c3ccccc3)nn2-c2ccccc2)cc1`, the growth in the test on SK-MEL-2 melanoma was 101%; in the test on EKVX NSCLC, 89.4%; in the test with SN12C renal, 94.5%; with UO-31 renal, 79.3%; in the test on TK-10 renal, 84.2%; in the test on ACHN renal, 99%. Further, the growth with CAKI-1 renal was 94.3%; in the test with A498 renal it was 78%; in the test with CCRF-CEM leukemia it was 84.2%; with MOLT-4 leukemia it was 85.4%; in the test on SR leukemia, 99.3%; with RPMI-8226 leukemia, 94.9%. For the same compound, the growth in the test on OVCAR-8 ovarian was 95.9%; in the test on OVCAR-5 ovarian, 94.2%; in the test with OVCAR-4 ovarian, 98.7%; in the test on SK-OV-3 ovarian, 97.6%; in the test with IGROV1 ovarian, 97.8%; with OVCAR-3 ovarian it was 109%. Besides, the growth with HS 578T breast is 107%; with NCI/ADR-RES ovarian, 93.2%.
Turning to `COc1ccc(-c2nc(SCCC(C)C)nc(N/N=C(/C)c3ccc(N)cc3)c2C#N)cc1`, the growth in the test with SK-MEL-2 melanoma was 109%; in the test on EKVX NSCLC, 93.4%; in the test with SN12C renal, 75.1%; in the test with UO-31 renal it was 69.3%; with TK-10 renal, 104%; with ACHN renal, 92.9%. Also, the growth in the test on CAKI-1 renal is 81.8%; in the test on A498 renal it was 90.9%; with CCRF-CEM leukemia, 95.8%; in the test with MOLT-4 leukemia, 95.4%; with SR leukemia it was 90.2%; in the test with RPMI-8226 leukemia it was 93.3%. The growth is 92.7% with OVCAR-8 ovarian; 93.7% with OVCAR-5 ovarian; 101% with OVCAR-4 ovarian; 89% with SK-OV-3 ovarian; 79% in the test on IGROV1 ovarian; 99.2% with OVCAR-3 ovarian. Besides, the growth was 92.4% in the test on HS 578T breast and 93.6% in the test with NCI/ADR-RES ovarian.
As for `COc1cc(/C=C/C(=O)c2ccc(-n3cc(CN4CCN(c5cc6c(cc5F)c(=O)c(C(=O)O)cn6C5CC5)CC4)nn3)cc2)cc(OC)c1OC`, the growth in the test with SK-MEL-2 melanoma was 102%; with EKVX NSCLC, 80.8%; in the test on SN12C renal, 58.8%; in the test on UO-31 renal, 65.4%; in the test on TK-10 renal, 97.8%; in the test with ACHN renal it was 93.4%. Moreover, the growth in the test with CAKI-1 renal is 68.7%; in the test on A498 renal, 34.9%; with CCRF-CEM leukemia, 34.6%; with MOLT-4 leukemia it was 80.4%; in the test with SR leukemia it was 21.3%; with RPMI-8226 leukemia, 6.02% (active). Moreover, the growth is 80.7% in the test on OVCAR-8 ovarian; 92.7% with OVCAR-5 ovarian; 96.7% in the test with OVCAR-4 ovarian; 79% in the test on SK-OV-3 ovarian; 79.4% in the test on IGROV1 ovarian; 84.9% in the test on OVCAR-3 ovarian. The values for the growth with HS 578T breast and with NCI/ADR-RES ovarian were 71.2% and 85.6%, respectively.
Consider `C#CCOc1cccc(Nc2c(Cl)c(CCl)nc3ccc(Oc4ccccc4)cc23)c1`, for which the growth with SK-MEL-2 melanoma is 37.4%; in the test with EKVX NSCLC it was 76.5%; in the test on SN12C renal it was 5.93% (active); in the test on UO-31 renal, 61.7%; with TK-10 renal, 76.5%; in the test with ACHN renal, 63.5%. For the same compound, the growth was 76.1% in the test with CAKI-1 renal; 99.7% in the test on A498 renal; 9.4% (active) in the test on CCRF-CEM leukemia; 14% with MOLT-4 leukemia; 10.4% in the test on SR leukemia; 24.5% with RPMI-8226 leukemia. Further, the growth in the test on OVCAR-8 ovarian was 24.8%; in the test on OVCAR-5 ovarian it was 82.7%; in the test on OVCAR-4 ovarian it was 75%; in the test with SK-OV-3 ovarian, 109%; in the test on IGROV1 ovarian, 43.2%; in the test with OVCAR-3 ovarian it was 31.6%. Moreover, the growth is 74.9% in the test with HS 578T breast and 60.2% with NCI/ADR-RES ovarian.
With `CN(C)c1ccc(Cc2cc(-c3ccccc3)nn(C/C(=N/O)c3ccccc3)c2=O)cc1`, the growth is 67.9% in the test with SK-MEL-2 melanoma; 49.5% in the test on EKVX NSCLC; 17.9% with SN12C renal; 36.1% with UO-31 renal; 84.5% in the test on TK-10 renal; 52.8% with ACHN renal. In addition, the growth was 53.6% in the test on CAKI-1 renal; -3.2% (active) in the test with A498 renal; 46.6% with CCRF-CEM leukemia; 35.1% with MOLT-4 leukemia; 46.3% with SR leukemia; 28.2% with RPMI-8226 leukemia. The growth in the test on OVCAR-8 ovarian was 57.2%; in the test with OVCAR-5 ovarian, 89.7%; in the test on OVCAR-4 ovarian it was 55.1%; in the test on SK-OV-3 ovarian it was 94.6%; in the test with IGROV1 ovarian it was 68.5%; in the test on OVCAR-3 ovarian it was 56.2%. Moreover, the growth is 83.1% in the test on HS 578T breast and 44.1% in the test with NCI/ADR-RES ovarian.
As to `C=CCNc1nc(O)c(/C=C2\C=Nc3ncccc32)s1`, the growth is -8.35% (active) in the test with SK-MEL-2 melanoma; 30.5% with EKVX NSCLC; 24% in the test on SN12C renal; 3.09% (active) with UO-31 renal; 1.67% (active) in the test with TK-10 renal; -1.22% (active) with ACHN renal. Further, the growth in the test with CAKI-1 renal is 30.2%; in the test on A498 renal it was -34.5% (active); with CCRF-CEM leukemia it was 7.13% (active); in the test with MOLT-4 leukemia, 5.78% (active); with SR leukemia it was -9.51% (active); in the test on RPMI-8226 leukemia it was 42.7%. Besides, the growth with OVCAR-8 ovarian is 10.7%; in the test with OVCAR-5 ovarian it was 5.27% (active); with OVCAR-4 ovarian, 34.7%; with SK-OV-3 ovarian it was -7% (active); with IGROV1 ovarian it was 17%; with OVCAR-3 ovarian, -7.02% (active). Moreover, the results for the growth in the test with HS 578T breast and in the test on NCI/ADR-RES ovarian were -15% (active) and 42.1%, respectively.
Turning to `CN1C(=O)N(C)C2C1NN=c1s/c(=C\c3ccc(F)cc3)c(=O)n12` (stereo not given), the growth was 48.6% with SK-MEL-2 melanoma; 63.8% in the test with EKVX NSCLC; 36.3% with SN12C renal; 39.8% with UO-31 renal; 65.1% in the test on TK-10 renal; 39.2% in the test with ACHN renal. The growth with CAKI-1 renal is 29.1%; in the test with A498 renal, 9.72% (active); in the test with CCRF-CEM leukemia, 18.1%; in the test with MOLT-4 leukemia, 23.2%; with SR leukemia it was 26.8%; in the test with RPMI-8226 leukemia, 66.5%. In addition, the growth was 29.5% with OVCAR-8 ovarian; 48.6% with OVCAR-5 ovarian; 28.6% in the test on OVCAR-4 ovarian; 33.1% with SK-OV-3 ovarian; 11% with IGROV1 ovarian; 7.29% (active) in the test on OVCAR-3 ovarian. Further, the results for the growth with HS 578T breast and in the test with NCI/ADR-RES ovarian were 14.8% and 10.3%, respectively.
